# Among all 420,000 compounds or so, about 64,000 (15%) were called active. About 27% were inconclusive and are not listed. A selection follows. Unmarked numbers belong to inactive results. Calls follow the shape of the dose curve; as a rule, active = well fitted inhibition curve with a large enough effect; inconclusive = small, poorly fitted or top-dose-only effect; inactive = flat fitted curve, though single readings scatter.
# Test: qHTS for Inhibitors of human tyrosyl-DNA phosphodiesterase 1 (TDP1): qHTS in cells in absence of CPT; also: nearly all actives have a fitted effect of over 55% in size
# Conditions: DT40 Tdp1-/- hTDP1 cells, no CPT, ATP luminescence, 48 h; activity change, negative = growth inhibition: at 46.2 µM (top of the series)
# How it was run: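 A cellular qHTS used chicken DT40 cells lacking endogenous Tdp1 but carrying stably transfected human TDP1. Compounds were applied without camptothecin, and cell growth kinetics were judged by ATP-dependent luminescence after ≥48 hr.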
# % is scaled to controls: 0 for no effect and ±100 for the full control effect; potency is read from the fitted curve at half-maximal effect.
SMILES,"activity change, negative = growth inhibition [%]",Potency
Cc1nc(N)[nH]c(=O)c1Oc1cccc(C(F)(F)F)c1,-2.45,–
CCCCSCCCNC(=O)C1CCC(CNS(=O)(=O)c2ccc(NC(C)=O)cc2)CC1 (configuration not stated),3.72,–
CCCCC(CCCC)c1ccc(C=Nc2ccc(/C=C/c3ccnc4ccccc34)cc2)cc1,–,11.2 µM (active)
CCC(C)[C@H](NC(=O)N1CCn2c1nc1ccccc12)C(=O)NCc1ccc(OC)cc1 (some centres not stated),–,16.4 µM (active)
COc1cccc(/C=N/Nc2ccc(S(=O)(=O)Nc3ccccc3C(=O)O)cc2[N+](=O)[O-])c1O,-4.64,–
CC(OC(=O)CN1C(=O)C2CCCCC2C1=O)C(=O)Nc1ncc(Cl)cc1Cl (configuration not stated),–,inactive
COC(=O)/C=C\C(=O)Nc1cccc([N+](=O)[O-])c1,–,2.06 µM (active)
OC(c1nc2ccc(F)cc2[nH]1)C(O)c1nc2ccc(F)cc2[nH]1 (configuration not stated),-27.1,–
CC1(C)CCc2nc(SCc3ccccc3)c(C#N)cc2C1,-1.89,–
CC(C)CNC(=O)/C=C/C(=O)O,-14.9,–
O=C(CN1CCN(c2cccc(Cl)c2)CC1)Nc1ccc(S(=O)(=O)N2CCOCC2)cc1,–,8.2 µM (active)
O=C1Nc2cc(Cl)c(Cl)cc2N(O)N1c1ccccc1Cl,–,inactive
Cc1ccc(NC(=O)CSc2nnc(CNC(=O)c3ccccc3F)o2)cc1Cl,6.65,–
CCCCc1nn2c(=O)cc(COC(=O)c3cccc(NC(=O)COc4ccccc4)c3)nc2s1,-10.2,–
Cn1nc(C(F)(F)F)cc1-c1ccc(/C=C(\C#N)C(=O)c2cccc(C(F)(F)F)c2)s1,-1.63,–
CCc1nnc(NC(=O)CCC(=O)NCc2ccccc2OC)s1,5.54,–
Cn1c(SCC(=O)c2ccc(F)cc2)nnc1-c1ccccn1,-24.7,–
O=C(CNS(=O)(=O)c1ccccc1)NCC(=O)OCc1ccccc1F,-1.4,–
COc1ccc(Cl)cc1NC(=O)COc1ccc2c(c1)OCO2,-1.31,–
CCn1nc(C(=O)NNS(=O)(=O)c2cc(/C=C/C(=O)O)cc(OC)c2OC)c2ccccc2c1=O,6.78,–
N#Cc1ccc(C(=O)Nc2cccc3cccnc23)c(F)c1,12.3,–
O=C(Cn1c(-c2ccccn2)nc2ccccc21)NCCN1CCOCC1,-13.9,–
Oc1ccc(-c2csc(Nc3cccnc3)n2)cc1,–,29.1 µM (active)
Cn1c(C(=O)N2CCC(C(N)=O)CC2)cc2c(=O)n(C)c3ccccc3c21,-19,–
Cc1ccc2c(c1)c1ncnc(N3CCc4ccccc4C3)c1n2C,–,20.6 µM (active)
CCn1ccnc1CN1CCCC(C(=O)c2ccc3c4c(cccc24)CC3)C1 (configuration not stated),–,4.61 µM (active)

SMILES,"activity change, negative = growth inhibition [%]",Potency
CCCN1C(=O)C(Cc2nc3ccccc3c(=O)n2-c2ccccc2)c2cc(C)ccc21 (configuration not stated),-12.9,–
O=C(Cn1nnc(N2CCCCC2)n1)c1ccc(Cl)c(Cl)c1,-10.8,–
O=C(O)CSCC(=O)Nc1ccc(C(F)(F)F)cc1,13.2,–
O=C(NCc1ccccc1Cl)C1CCC(CNc2c(N3CCCCC3)c(=O)c2=O)CC1 (configuration not stated),-1.64,–
CC(C)c1nc(SCC(=O)NC(=O)NC(C)(C)C)n[nH]1,-6.01,–
O=C(CCC(=O)c1cccs1)NCc1ccccc1,-14.2,–
CSc1ccccc1NC(=O)Cc1ccc(Br)cc1,-19.4,–
CCOc1ccc(N(Cc2ccccc2)C(=O)c2nc(SCC)ncc2Cl)cc1,–,6.51 µM (active)
Cn1c(=O)c(=O)n(C)c2cc(NC(=O)c3ccccc3Br)ccc21,-6.28,–
CC(C)c1ccc(/C=C/C(=O)NNC(=O)c2cccnc2)cc1,-19.6,–
O=S(=O)([N-]c1nc2ccccc2nc1-[n+]1ccc(Cc2ccccc2)cc1)c1ccc(Br)s1,–,14.6 µM (active)
Cc1cc(C(C)(C)C)cc(S(=O)(=O)Nc2ccc(C(=O)O)cc2)c1C,-0.652,–
COc1ccc(/C=N/Nc2nc3ccccc3c(=O)[nH]2)cc1,-29,–
COc1ccc2c(CC(=O)NNC(=O)c3ccccc3F)coc2c1,-3.08,–
O=C(COC(=O)c1ccccc1F)Nc1cc(S(=O)(=O)N2CCOCC2)ccc1N1CCCC1,1.56,–
Cc1ccccc1NC(=O)c1cc(S(=O)(=O)N2CCOCC2)cs1,-11.8,–
COc1cccc(C(=O)NCC(=O)OCc2cc(=O)n3ccsc3n2)c1,-1.07,–
CC(=O)Nc1ccc(NC(=O)COC(=O)C2CCC(C(C)(C)C)CC2)cc1 (configuration not stated),-10.4,–
Cc1ccccc1C(=O)N1CCC(C(=O)Nc2ccc(S(=O)(=O)N(C)C(C)C)cc2)CC1,–,20.6 µM (active)
COc1ccnc2c1c(=O)n(Cc1cccc(F)c1)c(=O)n2C,-26.1,–
COc1ccc(-c2cn3c(n2)sc2cc(C(=O)Nc4ccccc4F)ccc23)cc1,–,3.66 µM (active)
O=C(CSc1ncn[nH]1)Nc1nc2c(F)c(F)c(F)cc2s1,-26.3,–
O=C(N=C1SC2CS(=O)(=O)CC2N1c1ccccc1)c1ccccc1 (configuration not stated),-18.2,–
Cc1c(C)n(Cc2ccc(Cl)cc2)c2ccc(C(=O)NCCc3ccc(S(N)(=O)=O)cc3)cc12,–,25.9 µM (active)
O=C(Oc1ccc(F)cc1)N1CCOCC1,-8.36,–
C/C(=N\NC(=S)NCc1ccccc1)c1ccc(Cl)cc1,–,18.4 µM (active)
